# In PubChem BioAssay (NCI):
# The panel holds about 79,000 compounds, 15% with a hit somewhere; the sample as a whole holds those more often. Values without a mark were called inactive. Activity calls are given as the source filed them. No stated cut-off is given here; in the data, active means growth inhibition above about 70%; inactive means the rest.
# Tests used:
# [1] = NCI Yeast Anticancer Drug Screen. Data for the rad52 strain (AID 147);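 further: 0% = growth of vehicle-treated control cultures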; settings: S. cerevisiae rad52 mutant growth inhibition, hits give high values
# Outline: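 Read-out: growth inhibition versus vehicle-treated controls. Cells were a DNA repair-deficient yeast strain treated with compounds.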
# [2] = NCI Yeast Anticancer Drug Screen. Data for the wt1 strain (AID 149);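 further: 0% = growth of vehicle-treated wt1 cultures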; settings: S. cerevisiae wt1 strain (SPY 50644) growth inhibition, hits give high values
# Outline: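 Each compound is tested on wt1 yeast and the loss of growth versus vehicle gives the inhibition value.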
# [3] = NCI Yeast Anticancer Drug Screen. Data for the rad50EPP+ strain (AID 151);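 further: 0% = growth of vehicle-treated control cultures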; settings: S. cerevisiae rad50 mutant strain, hits give high values
# Outline: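 Growth inhibition read against vehicle controls in rad50EPP+ yeast, a strain altered in DNA damage repair, after compound exposure.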
# [4] = NCI Yeast Anticancer Drug Screen. Data for the rad50 strain (AID 155);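 further: 0% = growth of vehicle-only cultures of the same strain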; settings: S. cerevisiae rad50 strain growth inhibition, hits give high values
# Outline: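 Vehicle-treated cultures provide the reference for the growth inhibition reported for compound-exposed, repair-deficient yeast.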
# [5] = NCI Yeast Anticancer Drug Screen. Data for the mec2-1 strain (AID 157); settings: S. cerevisiae mec2-1 strain, hits give high values
# Outline: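 Yeast mec2-1 mutant treated with compound. Readout: growth inhibition vs vehicle controls.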
# [6] = NCI Yeast Anticancer Drug Screen. Data for the sgs1 mgt1 strain (AID 161);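 further: 0% = growth of cultures given vehicle only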; settings: S. cerevisiae sgs1 mgt1 strain, hits give high values
# Outline: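 Test agents were incubated with a DNA-repair-mutant yeast strain. Growth was then read and compared against vehicle-treated controls.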
# [7] = NCI Yeast Anticancer Drug Screen. Data for the CLN2oe strain (AID 163);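 further: 0% = growth of vehicle-only control cultures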; settings: S. cerevisiae CLN2oe strain, hits give high values
# Outline: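 Read-out: yeast growth inhibition, expressed relative to vehicle-only controls. The strain bears an engineered cell-cycle alteration.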
# [8] = NCI Yeast Anticancer Drug Screen. Data for the cln2 rad14 strain (AID 165);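 further: 0% = growth equal to vehicle treated cultures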; settings: S. cerevisiae cln2 rad14 strain, hits give high values
# Outline: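 cln2 rad14 yeast strain; compound exposure; growth inhibition read vs vehicle controls.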
# [9] = NCI Yeast Anticancer Drug Screen. Data for the wt2 strain (AID 169); settings: S. cerevisiae wt2 strain growth inhibition, hits give high values
# Outline: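 Read-out: growth inhibition versus vehicle-treated control cultures after compound exposure of the yeast strain.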
# [10] = NCI Yeast Anticancer Drug Screen. Data for the mlh1 strain (AID 171);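 further: 0% = growth of vehicle-treated control cultures of the same strain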; settings: S. cerevisiae mlh1 strain growth inhibition, hits give high values
# Outline: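 Read-out: growth inhibition versus vehicle controls. Strain: engineered yeast with a defined DNA repair or cell cycle defect, compound-treated.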
# [11] = NCI Yeast Anticancer Drug Screen. Data for the sgs1 strain (AID 173);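 further: 0% = growth of vehicle-only control cultures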; settings: S. cerevisiae sgs1 mutant, hits give high values
# Outline: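 Read-out: yeast growth inhibition relative to vehicle controls, following compound exposure of a strain with a defined DNA repair/cell cycle alteration.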
# [12] = NCI Yeast Anticancer Drug Screen. Data for the mlh1 rad18 strain (AID 175); settings: S. cerevisiae mlh1 rad18 strain growth inhibition, hits give high values
# Outline: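 Yeast w/ defined DNA-repair lesions; compound exposure; growth vs vehicle controls → % inhibition.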
# [13] = NCI Yeast Anticancer Drug Screen. Data for the rad18 strain (AID 177); settings: S. cerevisiae rad18 mutant growth inhibition, hits give high values
# Outline: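 Readout: growth inhibition vs vehicle controls. Cells: genetically altered yeast strain, DNA repair defect.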
# [14] = NCI Yeast Anticancer Drug Screen. Data for the mgt1 strain (AID 153); settings: S. cerevisiae mgt1 mutant growth inhibition, hits give high values
# Outline: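 mgt1 yeast grown with test compound; read-out is growth inhibition versus vehicle-treated cultures.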
# [15] = NCI Yeast Anticancer Drug Screen. Data for the rad14 strain (AID 159);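 further: 0% = growth of vehicle-treated control cultures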; settings: S. cerevisiae rad14 strain growth inhibition, hits give high values
# Outline: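 Inhibition of growth is reported for a repair-deficient yeast mutant following compound treatment, calculated relative to cultures that received vehicle.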
# [16] = NCI Yeast Anticancer Drug Screen. Data for the bub3 strain (AID 167); settings: S. cerevisiae bub3 mutant strain, hits give high values
# Outline: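 Mutant yeast screening strain plus compound; vehicle-treated cultures serve as the 0% inhibition reference.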
# [17] = at 5.0 µM (retest, dose inferred, filed as 0.5)
# [18] = at 50.0 µM (retest, dose inferred, filed as 5.0)
compound,measurement,setting,value
CCN(CC)N=Nc1c(C(N)=O)n[nH]c1C,growth inhibition,[1]; at 1.2 µM,0%
same,growth inhibition,[1]; at 3.7 µM,-3%
same,growth inhibition,[1]; at 11.0 µM,8%
same,growth inhibition,[1]; at 33.0 µM,47%
same,growth inhibition,[1]; at 100.0 µM,93% (active)
same,growth inhibition,[2]; at 1.2 µM,-6%
same,growth inhibition,[2]; at 3.7 µM,-5%
same,growth inhibition,[2]; at 11.0 µM,-7%
same,growth inhibition,[2]; at 33.0 µM,-5%
same,growth inhibition,[2]; at 100.0 µM,0%
same,growth inhibition,[3]; at 1.2 µM,-2%
same,growth inhibition,[3]; at 3.7 µM,3%
same,growth inhibition,[3]; at 11.0 µM,5%
same,growth inhibition,[3]; at 33.0 µM,31%
same,growth inhibition,[3]; at 100.0 µM,80% (active)
same,growth inhibition,[4]; at 1.2 µM,-10%
same,growth inhibition,[4]; at 3.7 µM,-8%
same,growth inhibition,[4]; [17],-138%
same,growth inhibition,[4]; at 11.0 µM,9%
same,growth inhibition,[4]; at 33.0 µM,54%
same,growth inhibition,[4]; [18],56%
same,growth inhibition,[4]; at 50.0 µM,85.3% (active)
same,growth inhibition,[4]; at 100.0 µM,92% (active)
same,growth inhibition,[5]; at 1.2 µM,2%
same,growth inhibition,[5]; at 3.7 µM,1%
same,growth inhibition,[5]; [17],-46%
same,growth inhibition,[5]; at 11.0 µM,8%
same,growth inhibition,[5]; at 33.0 µM,2%
same,growth inhibition,[5]; [18],-40%
same,growth inhibition,[5]; at 50.0 µM,15.8%
same,growth inhibition,[5]; at 100.0 µM,27%
same,growth inhibition,[6]; [17],-62%
same,growth inhibition,[6]; [18],-35%
same,growth inhibition,[6]; at 50.0 µM,-0.05%
same,growth inhibition,[7]; at 1.2 µM,-5%
same,growth inhibition,[7]; at 3.7 µM,1%
same,growth inhibition,[7]; at 11.0 µM,0%
same,growth inhibition,[7]; at 33.0 µM,0%
same,growth inhibition,[7]; at 100.0 µM,4%
same,growth inhibition,[8]; [17],-55%
same,growth inhibition,[8]; [18],-63%
same,growth inhibition,[8]; at 50.0 µM,-29.2%
same,growth inhibition,[9]; at 1.2 µM,-1%
same,growth inhibition,[9]; at 3.7 µM,0%
same,growth inhibition,[9]; at 11.0 µM,-1%
same,growth inhibition,[9]; at 33.0 µM,-1%
same,growth inhibition,[9]; at 100.0 µM,2%
same,growth inhibition,[10]; at 1.2 µM,6%
same,growth inhibition,[10]; at 3.7 µM,-6%
same,growth inhibition,[10]; at 11.0 µM,-5%
same,growth inhibition,[10]; at 33.0 µM,-2%
same,growth inhibition,[10]; at 100.0 µM,-3%
same,growth inhibition,[11]; at 1.2 µM,-1%
same,growth inhibition,[11]; at 3.7 µM,-1%
same,growth inhibition,[11]; at 11.0 µM,-2%
same,growth inhibition,[11]; at 33.0 µM,9%
same,growth inhibition,[11]; at 100.0 µM,43%
same,growth inhibition,[12]; [17],-124%
same,growth inhibition,[12]; [18],-75%
same,growth inhibition,[12]; at 50.0 µM,40.4%
same,growth inhibition,[13]; at 1.2 µM,-2%
same,growth inhibition,[13]; at 3.7 µM,0%
same,growth inhibition,[13]; at 11.0 µM,6%
same,growth inhibition,[13]; at 33.0 µM,23%
same,growth inhibition,[13]; at 100.0 µM,83% (active)
Clc1cc(-c2ccccc2)nc2ccccc12,growth inhibition,[1]; at 1.2 µM,6%
same,growth inhibition,[1]; at 3.7 µM,-1%
same,growth inhibition,[1]; at 11.0 µM,0%
same,growth inhibition,[1]; at 33.0 µM,34%
same,growth inhibition,[1]; at 100.0 µM,75% (active)
same,growth inhibition,[2]; at 1.2 µM,-10%
same,growth inhibition,[2]; at 3.7 µM,-15%
same,growth inhibition,[2]; at 11.0 µM,-17%
same,growth inhibition,[2]; at 33.0 µM,24%
same,growth inhibition,[2]; at 100.0 µM,71% (active)
same,growth inhibition,[14]; at 1.2 µM,13%
same,growth inhibition,[14]; at 3.7 µM,32%
same,growth inhibition,[14]; at 11.0 µM,36%
same,growth inhibition,[14]; at 33.0 µM,80% (active)
same,growth inhibition,[14]; at 100.0 µM,97% (active)
same,growth inhibition,[4]; at 1.2 µM,6%
same,growth inhibition,[4]; at 3.7 µM,10%
same,growth inhibition,[4]; [17],68%
same,growth inhibition,[4]; at 11.0 µM,2%
same,growth inhibition,[4]; at 33.0 µM,36%
same,growth inhibition,[4]; [18],90% (active)
same,growth inhibition,[4]; at 50.0 µM,75.3% (active)
same,growth inhibition,[4]; at 100.0 µM,81% (active)
same,growth inhibition,[5]; at 1.2 µM,-18%
same,growth inhibition,[5]; at 3.7 µM,-8%
same,growth inhibition,[5]; [17],77% (active)
same,growth inhibition,[5]; at 11.0 µM,-14%
same,growth inhibition,[5]; at 33.0 µM,33%
same,growth inhibition,[5]; [18],92% (active)
same,growth inhibition,[5]; at 50.0 µM,44.4%
same,growth inhibition,[5]; at 100.0 µM,86% (active)
same,growth inhibition,[15]; at 1.2 µM,1%
same,growth inhibition,[15]; at 3.7 µM,2%
same,growth inhibition,[15]; at 11.0 µM,1%
same,growth inhibition,[15]; at 33.0 µM,46%
same,growth inhibition,[15]; at 100.0 µM,91% (active)
same,growth inhibition,[6]; [17],-23%
same,growth inhibition,[6]; [18],88% (active)
same,growth inhibition,[7]; at 1.2 µM,5%
same,growth inhibition,[7]; at 3.7 µM,3%
same,growth inhibition,[7]; at 11.0 µM,-8%
same,growth inhibition,[7]; at 33.0 µM,28%
same,growth inhibition,[7]; at 100.0 µM,54%
same,growth inhibition,[8]; [17],40%
same,growth inhibition,[8]; [18],82% (active)
same,growth inhibition,[16]; at 1.2 µM,11%
same,growth inhibition,[16]; at 3.7 µM,23%
same,growth inhibition,[16]; [17],27%
same,growth inhibition,[16]; at 11.0 µM,34%
same,growth inhibition,[16]; at 33.0 µM,60%
same,growth inhibition,[16]; [18],93% (active)
same,growth inhibition,[16]; at 100.0 µM,93% (active)
same,growth inhibition,[9]; at 1.2 µM,-11%
same,growth inhibition,[9]; at 3.7 µM,-3%
same,growth inhibition,[9]; at 11.0 µM,0%
same,growth inhibition,[9]; at 33.0 µM,47%
same,growth inhibition,[9]; at 100.0 µM,86% (active)
same,growth inhibition,[11]; at 1.2 µM,-9%
same,growth inhibition,[11]; at 3.7 µM,-12%
same,growth inhibition,[11]; at 11.0 µM,-9%
same,growth inhibition,[11]; at 33.0 µM,42%
same,growth inhibition,[11]; at 100.0 µM,82% (active)
same,growth inhibition,[12]; [17],47%
same,growth inhibition,[12]; [18],87% (active)
same,growth inhibition,[12]; at 50.0 µM,31.4%
